Common to all, as to assay: NCI-60 one-dose screen, 48 h (100 = growth as untreated, 0 = no growth, -100 = all killed)
Common to all, as to details: 10 µM

Assay [1] concerns HCT-15 colon.
Assay [2] has as its system HT29 colon.
Assay [3] concerns SNB-75 CNS.
Assay [4] has as its system SNB-19 CNS.
For assay [5], the system named is PC-3 prostate.
For assay [6], the system named is SK-MEL-5 melanoma.
Assay [7] concerns UACC-62 melanoma.
Assay [8] relates to LOX IMVI melanoma.
Assay [9] deals with SK-MEL-28 melanoma.
Assay [10] concerns U251 CNS.

Compounds without any hit were thinned out: in the full panel of roughly 83,000, 20% have a hit.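 48-hour exposure, single concentration, 96-well plates; percent growth endpoint where 0 means no net growth. Active: below 10.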 Values without a mark were called inactive. The source made the active and inactive calls.

Turning to `CCOC(=O)c1cc2c(n1Cc1cccc(OC)c1)-c1oncc1CC2`, the growth in assay [1] is 28.7%; in assay [2], 4.06% (active); in assay [3] it was -5.1% (active); in assay [4], 37.4%; in assay [5], 32.7%; in assay [6], 8.61% (active). Further, the growth in assay [7] was 30.8%; in assay [8] it was 41.7%; in assay [9], 37.8%.
Consider `c1ccc(C2CCCCC2)c(OCCCCCN2CCNCC2)c1`, for which the growth is -34.7% (active) in assay [1]; 3.84% (active) in [2]; 48.3% in [3]; 71.1% in assay [4]; 43.6% in assay [5]; 16.5% in assay [6]. Moreover, the values for the growth in assay [7], in [8] and in assay [9] were -51.3% (active), -35% (active) and -15.8% (active), respectively.
In the case of `CCc1cc2n(n1)-c1ncc(C(=O)OC)cc1Oc1ccccc1-2`, the growth was 96.7% in assay [1]; 112% in [2]; 89.4% in [3]; 109% in assay [4]; 94.4% in [10]; 97.5% in assay [5]. For the same compound, the growth was 96.2% in [6], 102% in [7] and 120% in assay [9].
`Cn1c([N+](=O)[O-])cnc1C=C1C(=O)c2ccccc2C1=O`: the growth in [1] is 23.2%; in assay [2] it was 56.1%; in assay [3], 51%; in [4], 85.1%; in assay [5] it was 60.1%; in [6] it was 42.6%. The growth in assay [7] was 17.5%; in assay [8], 21.7%; in assay [9], 39.2%.
Take `COc1cc(CSc2nc3ccc(C)cc3c(=O)n2-c2ccccc2)cc(OC)c1OC`: the growth in [1] is 30.1%; in assay [2], 14.3%; in [3] it was -7.55% (active); in assay [4], 57.2%; in [5], 49.1%; in assay [6], 20%. Moreover, the figures for the growth in assay [7], in assay [8] and in assay [9] were 20.8%, 36% and 52%, respectively.
On to `CCOC(=O)c1c(C)n(-c2ccc(Cl)cc2)c2ccc(OC(=O)/C=C/c3ccccc3)cc12`, for which the growth in assay [1] is 60.8%; in [2], 66.1%; in assay [3], 66.6%; in assay [4], 89.7%; in assay [5] it was 67.7%; in [6] it was 79.1%. The figures for the growth in [7], in assay [8] and in [9] were 68.1%, 91.4% and 81.9%, respectively.
Consider `O=[N+]([O-])c1ccc(S(=O)(=O)OCCCCOS(=O)(=O)c2ccc([N+](=O)[O-])cc2)cc1`, for which the growth in assay [1] is 114%; in assay [2], 107%; in assay [3] it was 92%; in assay [4], 112%; in assay [5], 98.4%; in assay [6], 100%. In addition, the figures for the growth in assay [7], in [8] and in [9] were 99.8%, 94.6% and 99.1%, respectively.
Turning to `CCCC(C)c1ccc(OCCCCCCN2CCNCC2)cc1` (centres undefined), the growth is -39.3% (active) in [1]; 5.51% (active) in assay [2]; 35.9% in assay [3]; 56% in assay [4]; 49.4% in assay [5]; 53.5% in [6]. The figures for the growth in assay [7], in assay [8] and in [9] were -46.4% (active), -88.3% (active) and 13.2%, respectively.
With `CC(CNC(Cc1ccccc1)c1ccccc1)NC(Cc1ccccc1)c1ccccc1` (centres undefined), the growth is 30.6% in assay [1]; 4% (active) in [2]; 68.9% in [3]; 61.7% in assay [4]; 40.7% in assay [5]; 14.2% in [6]. Besides, the results for the growth in assay [7], in assay [8] and in [9] were 61.4%, -5.75% (active) and 64.2%, respectively.
On to `CCOc1nc(-c2ccccc2)cc2c(O)c(C(=O)NCCCO)[nH]c(=O)c12`, for which the growth in assay [1] is 102%; in assay [2], 104%; in assay [3], 88.6%; in assay [4], 96.9%; in [10], 100%; in [5], 46.3%. In addition, the growth is 88.8% in assay [6], 99.8% in [7] and 102% in assay [9].
As to `COc1ccc(-c2nc3sc(-c4ccccc4)c(-c4ccccc4)n3c2/C=C/c2ccc(F)cc2)cc1`, the growth in assay [1] is 91.4%; in assay [2], 94.7%; in assay [3] it was 72.3%; in assay [4] it was 108%; in [5] it was 61.6%; in assay [6], 99.6%. Further, the values for the growth in assay [7], in assay [8] and in assay [9] were 82.8%, 87.1% and 109%, respectively.
For `Nc1nc2c(nnn2C2CC(O)C(CO)O2)c(=O)[nH]1` (centres undefined), the growth in [1] is 41.6%; in assay [2], 51.4%; in assay [3] it was 61.8%; in assay [4], 94.3%; in assay [5], 26.5%; in assay [6], 87%. In addition, the growth in [7] was 25%; in assay [8] it was 19.5%; in assay [9], 87.5%.
In the case of `CCSc1nc2c([nH]1)c(=O)n(C)c(=S)n2C`, the growth in assay [1] was 105%; in [2], 109%; in assay [3] it was 126%; in assay [4], 109%; in assay [5], 101%; in [6], 119%. The growth is 105% in assay [7], 96.9% in [8] and 128% in assay [9].
In the case of `CC[C@@]1(C(N)=O)CC2C=CC1C2` (some centres undefined), the growth in assay [1] was 116%; in assay [2] it was 106%; in assay [3], 92.4%; in assay [4], 107%; in [5] it was 93.1%; in assay [6], 106%. Besides, the figures for the growth in [7], in assay [8] and in assay [9] were 107%, 105% and 112%, respectively.
For `CC(C)=C1CCC(C)C/C1=N\N=C(N)N` (centres undefined), the growth in assay [1] is 99.7%; in assay [2], 102%; in [3], 97.7%; in assay [4], 97.5%; in assay [5], 87.9%; in assay [6], 98.6%. Further, the growth is 103% in [7], 93.9% in assay [8] and 109% in [9].
Regarding `CC(Oc1ccc(Cl)cc1)c1ccccc1` (centres undefined), the growth is 112% in [1]; 106% in assay [2]; 97.3% in assay [3]; 99.7% in assay [4]; 93.4% in assay [5]; 100% in assay [6]. Moreover, the growth in [7] was 97.6%; in [8] it was 97.5%; in assay [9], 106%.
In the case of `CCCCCCCCCCCCCCCCn1cc[n+](C)c1`, the growth was 9.85% (active) in [1]; -100% (active) in [2]; -98.6% (active) in assay [3]; -75.9% (active) in [4]; -69.7% (active) in assay [5]; -95.2% (active) in [6]. In addition, the growth in assay [7] was -94.6% (active); in assay [8] it was -50.4% (active); in assay [9], -86.2% (active).
With `COc1ccc(-c2nc(-c3ccccc3)c(-c3ccccc3)[nH]2)cc1OC1CCCC1`, the growth in assay [1] is 19.8%; in assay [2], 35.5%; in [3], 70.5%; in assay [4], 66.4%; in assay [5], 50.1%; in assay [6], 67.7%. For the same compound, the figures for the growth in assay [7], in assay [8] and in assay [9] were 57%, 24.3% and 79.4%, respectively.
For `Cc1ccc(S(=O)(=O)Oc2ccccc2-c2ccccc2)cc1`, the growth was 23.2% in [1]; 5.05% (active) in [2]; -12.1% (active) in assay [3]; 42.8% in assay [4]; 42.4% in assay [5]; 5.97% (active) in assay [6]. The figures for the growth in assay [7], in [8] and in [9] were 37.1%, 36% and 30.8%, respectively.
Take `CCn1nc(-c2ccc(C(=O)OC)cc2)nc2c(=O)n(C)c(=O)nc1-2`: the growth was 64.1% in assay [1]; 70.7% in [2]; -44% (active) in [3]; 56.8% in assay [4]; 57.3% in assay [5]; 87% in assay [6]. Besides, the results for the growth in assay [7], in [8] and in assay [9] were 50.5%, 55.5% and 77.7%, respectively.
Take `C#CCn1c(-c2cccc(OCCCCl)c2)nc2c1c(=O)n(C)c(=O)n2C`: the growth was 86.9% in assay [1]; 102% in assay [2]; 89% in assay [3]; 97% in [4]; 26% in assay [5]; 61.4% in [6]. The values for the growth in [7], in [8] and in assay [9] were 46.2%, 93.8% and 95.7%, respectively.
As to `CCCCCCCCCCCCCCCC(=O)N1CCN(C)CC1`, the growth in assay [1] was 73.2%; in assay [3], 88.8%; in assay [4] it was 105%; in [10], 78.7%; in assay [5] it was 68.8%; in assay [6], 81.7%. The growth in [7] is 88.8%; in assay [8], -38.1% (active); in assay [9], 88.7%.
In the case of `O=C(NC1CCN(Cc2ccccc2)CC1)c1cc(-c2ccncc2)nc2ccc(Cl)cc12`, the growth was 24.2% in assay [1]; 19.9% in assay [2]; 68.7% in assay [3]; 24.8% in [4]; 33.9% in [5]; 16% in [6]. Also, the growth in assay [7] is 7.85% (active); in assay [8], 15.3%; in [9] it was 46.5%.
Take `O=S(=O)(NCCO)c1ccc(OCCOc2ccc(S(=O)(=O)NCCO)cc2)cc1`: the growth in assay [1] is 103%; in assay [2], 100%; in assay [3], 95%; in [4], 102%; in assay [5], 89.1%; in assay [6], 96.5%. In addition, the growth is 95.2% in assay [7], 96.6% in [8] and 105% in [9].
Consider `CC(=O)Nc1nc(C)c(C(=O)N/N=C/c2cccn2C)s1`, for which the growth in assay [1] is 106%; in assay [2], 101%; in assay [3] it was 109%; in assay [4], 117%; in assay [5], 94.9%; in assay [6], 98.4%. Further, the growth in assay [7] is 87.7%; in [8] it was 98.4%; in assay [9] it was 105%.
Take `O=C(Nc1ccc(OCc2nnc(-c3ccccc3)o2)c(F)c1)Nc1ccc(Cl)c(Cl)c1`: the growth in assay [1] is 49.4%; in assay [2], 53%; in assay [3] it was 66.4%; in assay [4] it was 59.9%; in [5], 55.6%; in [6], 65.9%. The growth in assay [7] was 58%; in assay [8], 54.8%; in assay [9], 73%.
`COc1ccc(Cn2cc3c(c2-c2cc(OC)c(OC)c(OC)c2)CCc2cnoc2-3)cc1[N+](=O)[O-]`: the growth in assay [1] is 34.2%; in assay [2], 13.1%; in [3] it was 18.5%; in [4], 43.2%; in assay [5] it was 27.6%; in [6], 16%. The growth in [7] is 35.4%; in assay [8], 39.6%; in [9], 68.9%.
`C[C@H](NC(=O)[C@@H]1CSSC[C@@H](NC(=O)Cc2nc3ccccc3cc2O)C(=O)NCC(=O)N1C)c1ccccc1`: the growth in assay [1] is 102%; in [2], 100%; in assay [3] it was 150%; in assay [4], 95.2%; in assay [5], 81.2%; in [6], 82.5%. Moreover, the growth in [7] was 77.9%; in assay [8], 31.3%; in assay [9] it was 67.4%.
On to `CCOC(=O)Cn1nnc(-c2ccc(OCc3ccccc3F)cc2)n1`, for which the growth in [1] is 88.5%; in assay [2] it was 92.4%; in [3], 57.8%; in assay [4], 93.9%; in [5], 89%; in [6] it was 91.5%. Further, the growth was 81.4% in [7], 85.2% in assay [8] and 72.9% in assay [9].
`CCOC(=O)Nc1ccc2c(c1)C(=O)N(CCOC)c1ccccc1O2`: the growth in assay [1] was 26.1%; in assay [2], 8.18% (active); in [3], 31.9%; in [4] it was 54.5%; in assay [5], 38.4%; in [6], 12.3%. The growth in [7] was 30.6%; in [8], 38.7%; in [9] it was 62.9%.
As to `COc1cccc(C(=O)N(c2ccc(F)c(F)c2)C(C(=O)NC(C)(C)C)c2cc3c(C)cc(C)cc3nc2Cl)c1` (centres undefined), the growth in assay [1] is 56.5%; in assay [2], 71.1%; in assay [3], 62.9%; in assay [4], 74.1%; in assay [5], 30.9%; in assay [6], 58.2%. The results for the growth in assay [7], in assay [8] and in assay [9] were 66.6%, 68.7% and 85.6%, respectively.

These data come from PubChem BioAssay (NCI).
